# A selection: hits, their analogues and other compounds. The true share with any hit is near 2.1%.
# Myeloid diff 2 – induction of myeloid progenitor differentiation, primary screen, cell-based, flow cytometry, MLPCN library. AID 624256, 2012. hit rate 1% among 360,000. ER-HoxA9 myeloid progenitors, lysozyme-GFP differentiation. calls only at 10 µM;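 active means normalized GFP-positive differentiation at or above the plate's own cutoff, the solvent-only control mean plus 3 SD; inconclusive means no clear call, values can overlap the other calls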;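 further: cells exposed to compound for four days before flow analysis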
# HNF4A DNA FP – change in binding of human HNF4A to DNA, primary screen, biochemical, fluorescence polarization, FITC-DNA | Hepatocyte nuclear factor 4-alpha (Homo sapiens), P41235 | activity change, % at 10 µM | 1 h | hit rate 0.3% among 360,000 | AID 1224865, 2016; in the data active means activity change above about 30%, passing the limit was not always enough
# TPT1 inhibitor – Candida albicans TPT1 enzyme inhibitors, primary screen, biochemical, fluorescence polarization. recombinant caTPT1, FP RNA substrate dephosphorylation. inhibition, % at 5 µM. tRNA 2'-phosphotransferase TPT1 (Candida albicans SC5314). hit rate 0.81% among 300,000. AID 1962, 2009;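 active means inhibition above the mean of all tested compounds plus 3 SD, set per screening campaign, cut at about 24% in these data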;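 further: plate controls were DMSO alone for no effect and ferristatin control at 100 nM for full effect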
# Rpn11 inh – Rpn11 (PSMD14) deubiquitinase inhibitors, primary screen, biochemical, fluorescence polarization, uHTS; inhibition, % at 20 µM; hit rate 0.59% among 360,000; 26S proteasome non-ATPase regulatory subunit 14 (Homo sapiens), O00487; AID 588493, 2011; human 26S proteasome, Ub4-pepOG fluorescence polarization; 20S core pre-blocked with epoxomicin;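 active means inhibition at 20 µM, scaled to each plate's controls, above about 33%, limit read from the data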
# Target sequence (O00487 whole entry, looked up): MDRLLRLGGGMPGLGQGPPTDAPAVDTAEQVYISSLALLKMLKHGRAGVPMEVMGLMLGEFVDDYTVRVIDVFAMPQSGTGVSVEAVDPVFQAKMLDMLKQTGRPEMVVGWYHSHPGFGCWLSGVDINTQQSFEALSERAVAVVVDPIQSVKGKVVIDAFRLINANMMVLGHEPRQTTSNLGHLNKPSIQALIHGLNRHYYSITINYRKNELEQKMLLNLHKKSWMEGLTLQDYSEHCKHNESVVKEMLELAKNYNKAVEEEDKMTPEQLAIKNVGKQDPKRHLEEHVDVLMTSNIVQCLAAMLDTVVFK
# Rpn11 confirm – Rpn11 (PSMD14) deubiquitinase inhibitors, confirmation, biochemical, fluorescence polarization, single concentration | shares compounds with Rpn11 inh | purified human 26S proteasome, Ub4-pepOG fluorescence polarization; proteasome pretreated with epoxomicin | inhibition, % at 20 µM | hit rate 29% among 1,900
# MMP-2 inh – MMP-2 enzyme inhibition, confirmation, counter-screen for RPN11 inhibitor project, biochemical, fluorescence, single concentration; AID 602330, 2012; hit rate 4% among 1,900; inhibition, % at 20 µM; shares compounds with Rpn11 inh; recombinant MMP-2, FRET peptide cleavage fluorescence;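 further: human MMP-2 activated beforehand with APMA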
# Thrombin FP – bovine thrombin protease inhibition, confirmation, counter-screen for Rpn11 inhibitor project, biochemical, fluorescence polarization, single concentration; inhibition, % at 20 µM; AID 602333, 2012; bovine thrombin cleavage of Ub4-pepOG; shares compounds with Rpn11 inh; hit rate 13% among 1,900;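 active means mean inhibition at least 40% at 20 µM, or signal 3 deviations below plate average, so some actives read negative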;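 further: plate controls were thrombin with DMSO for no effect and buffer wells lacking thrombin for full effect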
# The depositor's hits bear a star; i = inactive; ? = inconclusive; · = no result shown; + = active, no number. Unless noted, no stated cut-off is given here; in the data, active means inhibition above about 40%; inactive means the rest.
SMILES,Myeloid diff 2,HNF4A DNA FP,TPT1 inhibitor,Rpn11 inh,Rpn11 confirm,MMP-2 inh,Thrombin FP
Cc1cc(C)nc(NC(=S)Nc2ccc(Br)cc2Cl)c1,i,-1.2,3.6,1.9,·,·,·
O=c1c2c3c(sc2nc2n1N=C(c1cccs1)CS2)CCCC3,i,12.4,4.2,58.5*,15.7,-27.4,-16.8
COc1cc(Cl)c(C)cc1NC(=O)CSc1sc2c(O)cc(=O)[nH]c2c1C#N,i,-26.8,8.1,40.0*,-5.3,2.2,-22.4
CCN(CC)CCCNc1nc2cc(OC)c(OC)cc2c2nc(-c3ccccc3)nn12,i,-9.1,-2.1,2.3,·,·,·
S=C(NCc1ccncc1)Nc1ccccc1,i,2.4,-3.6,4.0,·,·,·
COCCNC(=O)CN(CC1CCCO1)C(=O)CCC(=O)Nc1ccccn1 (stereo not given),i,-1.5,-4.8,50.5*,-13.1,-30.2,-20.8
CCN(CC)c1ccc(/C=N/NC(=O)c2cccc(S(=O)(=O)Nc3ccccc3OC)c2)cc1,i,11.2,1.5,49.7*,56.6*,-19.3,33.1
CCOC(=O)N1CCN(C(=O)c2cc(OC)c(OC)c(OC)c2)CC1,i,6.3,-2.9,35.1*,-9.0,-18.9,3.2
CC(=O)N1CCN(c2ccc(NC(=O)c3cccc(OCc4ccccc4)c3)cc2)CC1,i,4.3,-6.1,81.8*,-5.8,-11.0,-12.9
O=C(NCC1CCCO1)C(c1ccc(F)cc1)N(CC1CCCO1)C(=O)c1ccc(-c2ccccc2)[nH]1 (stereo not given),i,-0.9,-1.4,5.1,·,·,·
Cc1ccc2nc(SCC(=O)c3c(N)n(C)c(=O)n(C)c3=O)[nH]c2c1,i,-4.6,-1.2,43.6*,5.1,-39.4,-1.5
Oc1nc(Nc2ccc(Cl)cc2Cl)sc1/C=C1\C=Nc2ccccc21,i,12.5,10.7,56.5*,60.1*,21.5,44.9*
Cc1ccnc2c1ccc1c(C)ccnc12,·,1.4,·,46.0*,34.0,5.9,-0.7
O=C(Nc1oc2ccccc2c(=O)c1-c1ccc(Br)cc1)c1ccco1,i,5.4,9.8,6.9,·,·,·
O=C(COC(=O)Cc1ccsc1)NCc1ccccc1,i,0.4,1.0,39.3*,-3.2,-14.9,-18.2
CC(=O)Nc1ccc(NC(=O)C2CC(=O)N(Cc3ccccc3)C2)cc1 (stereo not given),i,4.3,-0.2,-3.4,·,·,·
CC(=O)N/C(=C\c1ccccc1)C(=O)OCC(=O)N(C)C1CCS(=O)(=O)C1 (stereo not given),i,1.7,·,-1.0,·,·,·
CCCCc1ccc(-c2csc(/C(C#N)=C\c3ccco3)n2)cc1,+,4.1,7.5,40.8*,6.5,-5.1,0.8
CC(=O)Nc1ccc(/C=C2\CCc3ccccc3C2=O)cc1,i,-1.3,0.8,2.8,·,·,·
C[C@H](CO)N1C[C@H](C)[C@@H](CN(C)C)Oc2c(NS(=O)(=O)c3ccc(F)cc3)cccc2C1=O,i,1.6,·,-5.2,·,·,·
CN1/C(=C\C(=S)NC(=O)c2cccc(Br)c2)C(C)(C)c2ccccc21,+,18.8,3.9,48.0*,25.2,21.7,8.8
Cc1nnc(N/N=C\c2ccc(-c3ccccc3[N+](=O)[O-])o2)n1N,i,-0.4,7.1,64.7*,0.0,-37.4,-3.3
CCN1C(c2ccc(F)cc2)=CS/C1=C(/C#N)c1nnc2n1-c1ccccc1SC2,i,-2.4,·,2.6,·,·,·
O=C(NNC1=C(C(=O)C(F)(F)F)CCC1)c1ccccc1O,i,-3.9,0.3,-4.6,·,·,·
Cc1nnc(SCC(=O)N2N=C(c3ccc(Cl)cc3)CC2c2ccco2)[nH]c1=O (stereo not given),i,17.2,14.8,74.0*,17.8,5.4,12.4

# Screening results deposited in PubChem by several laboratories.
